# Where “and” joins values, the source holds several entries; their conditions need not be identical. Equal entries are not always repeated. The campaign covered roughly 16,000 compounds. About 4,000 (25%) were called active. Not shown: some 26% with an inconclusive outcome. Not all results are given here. A number with no mark means an inactive call. The call rests on the fitted dose curve; in most records, active means well fitted curve in the direction sought with a large enough effect; inconclusive means small, poorly fitted or top-dose-only effect, or effect the other way; inactive means no such curve, though single readings can be large or run the other way.
# Target: Cytochrome P450 2C9 (Homo sapiens) (UniProt P11712)
# Assay: Cytochrome panel assay with activity outcomes
# Settings: recombinant CYP, pro-luciferin dealkylation, luminescence, p450-cyp2c9; series mostly up to 57.1 µM; activity, negative = inhibition: at the top concentration
# On the % scale 0 is the no-effect control and ±100 the full control effect.
# Cytochrome P450 2C9 (Homo sapiens), sequence (P11712 whole entry, looked up): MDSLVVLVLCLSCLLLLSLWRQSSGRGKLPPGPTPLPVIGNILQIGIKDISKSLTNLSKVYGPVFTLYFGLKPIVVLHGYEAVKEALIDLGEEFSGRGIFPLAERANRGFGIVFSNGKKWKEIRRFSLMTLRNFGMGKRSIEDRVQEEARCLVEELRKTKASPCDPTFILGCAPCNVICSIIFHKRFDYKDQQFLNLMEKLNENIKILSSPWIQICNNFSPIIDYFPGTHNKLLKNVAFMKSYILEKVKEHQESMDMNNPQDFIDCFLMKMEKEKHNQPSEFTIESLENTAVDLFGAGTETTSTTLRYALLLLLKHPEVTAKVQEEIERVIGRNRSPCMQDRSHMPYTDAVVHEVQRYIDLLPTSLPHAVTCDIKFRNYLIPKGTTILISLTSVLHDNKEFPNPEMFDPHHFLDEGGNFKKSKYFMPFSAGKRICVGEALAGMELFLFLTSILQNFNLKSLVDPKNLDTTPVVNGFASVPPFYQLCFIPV
Structure (SMILES),"activity, negative = inhibition",AC50
OCCN1CCN(C(=S)c2ccc(Br)cc2)CC1,4.83%,–
CC[N+](CC)(CC)CCOc1ccc(/C=C\c2ccccc2)cc1,15.3%,–
O=C1C=C(NCCN2CCOCC2)CC(c2ccccc2)C1 (stereo not drawn),-16.6%,–
CCc1cccc2c(-c3ccccc3)c3c(nc12)OCC3,–,12.6 µM (active)
CC(=O)OC[C@@H]1O[C@H](C/C=N\O[C@@H](C)c2cn([C@H](CO)Cc3ccccc3)nn2)C=C[C@@H]1OC(C)=O,8% [at 11.4 µM] and -8.02% [at 11.4 µM],–
CCN(CC)S(=O)(=O)c1cc(C(=O)Nc2ccccc2C(=O)O)ccc1OC,–,2.24 µM (active)
O=C(Cn1cccc1C(=O)c1ccccc1)NCc1cccs1,-18.4%,–
COC(=O)[C@@H]1CC[C@H](C)[C@@H](c2ccc(C)cc2)N1C(=O)c1ccc(/C=N\OC[C@@H](C)[C@H](OCc2ccccc2)C(C)C)cc1,-24.2% [at 11.4 µM],–
O=C(N/N=C1/C[C@@H](O)[C@@H](O)[C@@H]2[C@@H]3C(=O)N(Cc4ccccc4)C(=O)[C@H]3CC[C@@H]12)OCc1ccccc1,9.14% [at 11.4 µM],–
CC(C)NC(=O)N1CCC2(CC1)CCN(C(=O)c1ccco1)CC2,5.65%,–
OC[C@@H]1O[C@@H](n2cnc3cncnc32)[C@@H](O)[C@H]1O,-10.9%,–
CS(=O)(=O)N1CCC2(CCCN(c3ccncc3)C2)CC1,–,0.0794 µM (active)
NC1(C(=O)O)C[C@H](C(=O)O)[C@H](C(=O)O)C1 (stereo partly drawn),–,6.31 µM (active)
CCOC(=O)C1CCCN(c2ncnc3c2cnn3-c2ccc(Cl)cc2)C1 (stereo not drawn),–,7.08 µM (active)
CS(=O)(=O)Nc1cccc(-c2ccc3ncnc(NCCN4CCOCC4)c3c2)c1,19% [at 2.29 µM],–
CCOC(=O)c1[nH]c2cc(OC)c(OC)cc2c1NC(=O)c1ccc2c(c1)OCO2,8.15%,–
CCc1ccc(N(C(=O)c2ccoc2C)C(C(=O)NC2CCCC2)c2ccc(OC)cc2)cc1 (stereo not drawn),–,28.2 µM (active)
O=S(=O)(c1ccccc1)N1N=C(c2cccs2)CC1c1ccc(Br)cc1 (stereo not drawn),–,1.41 µM (active)
Brc1ccc(-c2nnc(-c3cccc(Br)c3)o2)cc1,-6.6%,–
COc1ccccc1NC(=O)CCc1c(C)[nH]c(=O)c(C#N)c1C,–,inactive
Cc1sc(NC(=O)C2CCCCC2)c(C#N)c1-c1ccccc1,–,15.8 µM (active)
Cc1ccccc1C(=O)Nc1ccc(C(=O)NNC(=O)CCCOc2ccc(Cl)cc2Cl)cc1,-26.9%,–
N#Cc1cccc(-c2nccc(-n3ccnc3)n2)c1,5.77% [at 2.29 µM],–
COCCNc1nc(-c2ccccc2OC)nc2ccccc12,5.14% [at 2.29 µM],–

Structure (SMILES),"activity, negative = inhibition",AC50
O=c1[nH]c2cc(Cl)ccc2c(O)c1-c1ccc(Oc2ccccc2)cc1,–,12.6 µM (active)
CN(C)Cc1ccccc1-c1nc(NCc2cccs2)c2ccccc2n1,5.46% [at 2.29 µM],–
N/C(=N\OC(=O)c1cc(-c2ccccc2)nc2ccccc12)c1ccc(Cl)cc1,–,3.98 µM (active)
Cn1c(=O)c2c(ncn2C[C@@H](O)CO)n(C)c1=O,–,inactive
O=C(NCCCn1ccnc1)c1ccc(Br)c(S(=O)(=O)N2CCOCC2)c1,–,0.708 µM (active)
COc1ccccc1CN1CCCC2(CCN(C(=O)c3cccn3C)CC2)C1,0.81%,–
COCCNc1ncnc2ccc(-c3ccc(C(=O)N(C)C)cc3)cc12,-1.35% [at 2.29 µM],–
COc1ccc(C2/C(=C(/O)c3ccc4c(c3)CC(C)O4)C(=O)C(=O)N2CCN2CCOCC2)cc1 (stereo not drawn),-36.8%,–
CCOc1cc(/C=N/n2cnnc2)c(Br)cc1O,–,10 µM (active)
CN1CC(c2ccccc2)C2(COc3ccccc3C2=O)C12C(=O)Nc1ccccc12 (stereo not drawn),–,3.98 µM (active)
O=C1C(Cl)=C(Nc2ccc(S(=O)(=O)Nc3ccccn3)cc2)C(=O)c2ccccc21,–,2 µM (active)
O=C(N/N=C\c1cccc(O)c1)c1ccncc1,1.23% [at 11.4 µM],–
CC(C)(CO)N1CCN(C(=S)Nc2ccccc2)CC1,10.3% [at 11.4 µM],–
CCOC(=O)CSC1=NC(=O)/C(=C\c2ccc(Cl)cc2)S1,–,1.26 µM (active)
COc1cccc(C(=O)NCCN2CCN(c3ccc(Cl)cc3)CC2)c1,14.4%,–
COC(=O)C/C=C\[C@@H](C)[C@@H](/C=N\O[C@@H]1O[C@H](COC(C)=O)[C@H](OC(C)=O)[C@H](OC(C)=O)[C@H]1OC(C)=O)OC,-21% [at 11.4 µM],–
Cn1cccc1C(=O)N1CCC2(CC1)CCN(c1ccc(-c3ccccc3)cc1)CC2,-18.2%,–
COc1ccc(CC(=O)Nc2ccc(-c3noc(-c4cccc(OC)c4)n3)cc2)cc1,-12.6%,–
CCC/C=C(\CCC)C(NC(=O)OCC(C)C)c1ccc(C(=O)OC)cc1 (stereo not drawn),–,3.98 µM (active)
COc1ccccc1-c1nc(N2CCN(C)CC2)c2ccccc2n1,11.5% [at 2.29 µM],–
COc1ccc(-c2nc3cnc(N4CCN(C)CC4)nc3n(C3CC3)c2=O)cc1,-12.7%,–
CCc1ncc(CO)n1Cc1cccc2ccccc12,-1.15% [at 11.4 µM],–
COCC(=O)O[C@]1(CCN(C)CCCc2nc3ccccc3[nH]2)CCc2cc(F)ccc2[C@@H]1C(C)C,13.1%,–
CC(=O)N1CCC[C@@]2(CCN(c3ccccc3)C2)C1,17.6%,–

Structure (SMILES),"activity, negative = inhibition",AC50
CN1CCCN(C)C1c1cc([N+](=O)[O-])ccc1O,-15.9% [at 11.4 µM],–
Cc1nc2c(n1C1CCCCC1)C(=O)c1ccccc1C2=O,–,15.8 µM (active)
C#C[C@]1(O)CC[C@@H]2[C@H]3CCC4=CCCC[C@@H]4[C@@H]3CC[C@@]21C,–,10 µM (active)
COc1cccc(-c2nccc(N(C)Cc3ccco3)n2)c1,2.63% [at 2.29 µM],–
Cc1nc2ncnn2c(C)c1CCC(=O)NCc1ccccc1,-18.2%,–
CNc1ncncc1-c1ccccc1C(F)(F)F,4.51% [at 2.29 µM],–
CN(C)c1ncc2nc(-c3cccs3)c(=O)n(Cc3cccs3)c2n1,27.9%,–
C[C@@]1(C(NC(=O)c2ccc(-c3ccccc3)cc2)c2ccc(Cl)cc2)C[C@H]1C1CCCCC1 (stereo partly drawn),4.8%,–
Cc1sc(NC(=O)c2ccco2)c(C(c2cccnc2)N2CCCC2)c1C (stereo not drawn),–,2.51 µM (active)
COc1cccc([C@@H]2Oc3ccc(OC)cc3/C(=N/O[C@@H](C)CN3CCCCc4nc(C)c(C)cc43)[C@@H]2O)c1,–,1.58 µM (active)
O=C(OCCNC(=O)c1ccc2ccccc2n1)c1ccc(F)cc1,–,10 µM (active)
COc1ccccc1NC(=O)Nc1nnc(-c2ccco2)s1,-20%,–
CCOC(=O)CC(Nc1nc(N2CCOCC2)nc(N2CCOCC2)n1)c1ccccc1Cl (stereo not drawn),–,4.47 µM (active)
CCCCCOC(=O)CSc1nnc(-c2ccccc2)c(=O)[nH]1,–,2 µM (active)
Nc1nc(N)c(N=Nc2ccc(C(=O)O)c(O)c2)c(N)n1,-6.7% [at 11.4 µM],–
CSc1ccc(CNc2ccc(Cl)cc2)cc1,–,6.31 µM (active)
CN(C)C(=O)c1ccc(-c2ccc3ncnc(NCCN4CCOCC4)c3c2)cc1,1.81% [at 2.29 µM],–
CC(=O)Nc1ccc2c(c1)OCCOCCOc1cc(NC(C)=O)ccc1OCCOCCOCCO2,-15%,–
CNC(C)c1cc(OC)ccc1OC (stereo not drawn),-8.77%,–
O=C(O)/C=C\[C@H](O)c1ccc(Cl)cc1,-12.8%,–
CC(C)=CCC/C(C)=C/CO/N=C1/C[C@@H](O)[C@@H](O)[C@@H]2[C@H]3C(=O)N(c4ccc(F)cc4F)C(=O)[C@@H]3CC[C@@H]12,-4.09% [at 11.4 µM],–
O=C(c1cc(C(F)(F)F)cc(C(F)(F)F)c1)N1CCC2(CC1)CN(Cc1ccncc1)C2,–,10 µM (active)
Cc1ccc(S(=O)(=O)Nc2nc(C)c(NC(=O)Nc3ccc(Cl)cc3Cl)s2)cc1,–,7.94 µM (active)
Cn1c(=O)[nH]c2ncn(C)c2c1=O,4.36%,–

Structure (SMILES),"activity, negative = inhibition",AC50
O=C1[C@H]2[C@H]3[C@H](O)[C@H](O)C/C(=N/OC[C@@H](O)COCc4ccco4)[C@@H]3CC[C@@H]2C(=O)N1Cc1ccc2c(c1)OCO2,3.23% [at 11.4 µM],–
O=C(Nc1ccccc1)N1CCC2(CC1)CCN(C(=O)c1ccco1)CC2,-7.61%,–
CCNc1ncc2nc(-c3ccc(OC)cc3)c(=O)n(-c3ccc(OC)cc3)c2n1,9.11%,–
CCCOc1ccc(C(=O)CCNc2ccc(C)c(Cl)c2)cc1,1.11%,–
CC(C)c1ccc(NC(=O)N(CCc2nc3ccccc3[nH]2)C2CCCC2)cc1,–,7.94 µM (active)
CO[C@H]1COC(=O)[C@H]2CCCN2C(=O)[C@@H](C)COC(=O)C/C=C\[C@@H]1C,7.11% [at 11.4 µM],–
CCOC(=O)c1ccc(NC(=O)COc2ccccc2OC)cc1,–,17.8 µM (active)
Cc1cc(C)c2c(N=NN(C)C)[nH]nc2n1,-25.9%,–
CC(=O)Nc1c2c3c(cccc3n(C)c1=O)C(=O)c1ccccc1-2,–,15.8 µM (active)
CN(C)Cc1ccccc1-c1ccc2ncnc(NCc3ccccc3)c2c1,-7.5% [at 2.29 µM],–
O=C(NNC(=S)Nc1ccccc1)C1CC1,-20.4%,–
CCOC(=O)N1CCN(C(=O)c2cc(-c3ccc(F)cc3)[nH]c2C)CC1,-40%,–
CN(C)CCCn1c2ccccc2c2cnccc21,4.43% [at 11.4 µM],–
CS(=O)(=O)N1CCC2(CCCN(C(=O)Nc3cccc(F)c3)C2)CC1,-5.65%,–
CC(C)(C)N(NC(=O)c1ccccc1)C(=O)c1cccc(C(=O)N(NC(=O)c2ccccc2)C(C)(C)C)c1,–,15.8 µM (active)
COc1ccc(C(=O)N2CCC3(CC2)CCN(c2ccncc2)CC3)cc1,1.22%,–
CC(C)(C)c1ccc(C(=O)NCc2ccc(Cl)cc2)cc1,9%,–
CN(Cc1ccco1)c1ccnc(-c2cccnc2)n1,16.4% [at 2.29 µM],–
Cc1cc(NC(=O)CCCC(=O)OCC(F)(F)C(F)F)cc(C)c1C(=O)O,-17.2%,–
Cc1cn(CC[C@H](N)C(=O)O)c(=O)[nH]c1=O,23.1% [at 11.4 µM],–
CCOc1ccc(CC(C(N)=O)C(N)=O)cc1CN(C)C,-25.3%,–
